Jurkat NFkB inh = inhibitors of the PMA/ionomycin-induced NF-kB reporter in Jurkat cells. actives 0.53% (n = 330,000). inhibition, % at 4 µM. PMA/ionomycin-induced NF-kB luciferase reporter, luminescence; in the data active = inhibition above about 50%
Gli-Sufu block = Gli-Sufu pathway antagonism; Sufu-KO-LIGHT fibroblasts, Gli luciferase reporter luminescence; AID 588413; inhibition, % at 5 µM; actives 0.74% (n = 340,000);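 active = inhibition above about 55%, limit read from the data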;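 note: 0% = DMSO-treated cells and 100% = wells with medium but no cells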
697 NFkB inh = lowers PMA/ionomycin-induced NF-kB signal in 697 B cells | 697 B-cell NF-kB luciferase reporter, 16 h | inhibition, % at 4 µM | actives 0.33% (n = 330,000) | AID 435022; in the data active = inhibition above about 35%
Beta cell apopt = blocks beta cell apoptosis; AID 435005; INS-1E cytokine-induced death, ATP luminescence, 48 h; percent of positive-control rescue, neutral wells zero; protection from apoptosis, % (concentration not given with the values); actives 0.8% (n = 300,000);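 active = Every replicate reaches about 75%, or at least half do and their mean reaches it too, limit read from the data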;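 note: 0% = cytokine-treated negative control wells and 100% = positive control rescue; higher means more ATP so stronger rescue from cytokine killing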
Gli-Sufu confirm = confirmation of Gli-SUFU pathway antagonists; shares compounds with Gli-Sufu block; Sufu-KO-LIGHT cells, Gli luciferase reporter, luminescence; inhibition, % at 5 µM; actives 40% (n = 2,500);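 active = mean inhibition at 5 µM reaching about 45%, limit read from the data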;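 note: plate controls were DMSO-treated cells for no effect and wells lacking cells for full effect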
Gli cytotox = counter-screen for Gli-SUFU antagonists: cytotoxicity; shares compounds with Gli-Sufu block; Sufu-KO-LIGHT cells cytotoxicity, ATP luminescence; cytotoxicity, % at 5 µM; actives 32% (n = 2,500);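 active = mean cytotoxicity at 5 µM above about 25%, limit read from the data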;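 note: cells exposed to compound overnight for roughly 16 to 18 hours; plate controls were DMSO wells with cells for no effect and medium without cells for full effect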
Wnt3a cs = counter-screen for Gli-SUFU antagonists: Wnt3a reporter inhibition; shares compounds with Gli-Sufu block; Wnt-LIGHT cells, Wnt3a-driven luciferase reporter, luminescence; inhibition, % at 6.25 µM; actives 20% (n = 2,500);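 active = mean inhibition above about 25%, limit read from the data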
* = called active by the depositor; . = no result given. A selection: hits, their analogues and other compounds. The true share with any hit is near 1.8%.

SMILES	Jurkat NFkB inh	Gli-Sufu block	697 NFkB inh	Beta cell apopt	Gli-Sufu confirm	Gli cytotox	Wnt3a cs
COc1ccccc1C(=O)NC(=S)/C=C1/N(C)c2ccccc2C1(C)C	26	78*	-10	66	34	26*	-9
O=C(N/N=C/c1cccc2ccccc12)c1ccncc1	-7	0	-4	.	.	.	.
Cc1[nH]n(-c2ccccc2)c(=O)c1C=Nc1cnc2ccccc2c1	15	1	12	0	.	.	.
Cc1ncc(C23CC4CC(CC(C4)C2)C3)[nH]1	-13	-10	-4	-8	.	.	.
COc1ccc(CCNc2ccc(S(N)(=O)=O)cn2)cc1	4	51	16	1	9	7	3
CC(=O)N1CCc2cc(S(=O)(=O)N3CCOCC3)ccc21	14	8	4	-1	.	.	.
CN(C)CCCN1C(=O)C2CCc3[nH]c4ccccc4c3C2C1=O (stereo not drawn)	3	51	24	-1	13	5	-7
COc1cc(Br)cc(/C=N/N(CCO)C2=NS(=O)(=O)c3ccccc32)c1OC	-7	64*	2	17	42	7	-12
N#C/C(=C(/O)CCCl)c1ccccn1	-7	-9	-13	-6	.	.	.
Cc1cc(=O)[nH]c(SCC(=O)/C=C2\N(C)c3ccccc3C2(C)C)n1	13	68*	4	117*	61*	25	27*
COc1cccc(/C=N/NC(=O)c2ccc([N+](=O)[O-])cc2Cl)c1O	0	64*	-5	88*	28	9	14
CCN(CC)S(=O)(=O)c1cccc(NC(=O)CC2CCCC2)c1	-5	57*	3	0	22	10	-8
CC(=O)C1=C(C)NC(SCC(N)=O)=C(C#N)C1c1ccco1 (stereo not drawn)	-2	-3	13	-1	.	.	.
COc1cccc(-c2nc(NCCN3CCOCC3)c3ccccc3n2)c1O	-14	98*	31	.	31	20	-70
COc1ccc2[nH]c(=O)c(CN(C(=O)c3cccnc3)c3ccc(C)cc3)cc2c1	8	83*	15	-1	17	5	-7
CCc1cccc(NC(=O)C2CCCN2S(=O)(=O)c2cccc3cccnc23)c1 (stereo not drawn)	8	52	-25	1	2	-4	-15
CC(=O)c1cccc(NC(=O)C(C)OC(=O)c2cc(=O)[nH]c3ccccc23)c1 (stereo not drawn)	4	2	5	-6	.	.	.
C=CCN(CC=C)S(=O)(=O)c1ccc(NC(=S)NC(=O)Cc2ccc(OC)cc2)cc1	9	69*	4	-8	16	17	24
Cc1ccc(-c2csc(NC(=O)c3c(C)noc3C)n2)s1	12	55	-23	124*	64*	34*	-14
O=C(C1=C(c2ccccc2)C(=O)c2ccccc2C1=O)c1ccccc1	.	15	.	.	.	.	.
Cc1ccc(CN2CCC(CNC(=O)Nc3ccccc3F)CC2)cc1	22	50	16	4	31	9	-9
COc1ccc(F)cc1CN1CCN(C(=O)CCC(=O)Nc2nnc(C(C)C)s2)CC1	17	96*	24	-12	13	15	-13
Cc1cccnc1NC(=O)c1ccc(Cl)c(S(=O)(=O)N2CCCCCC2)c1	-14	84*	-17	-4	5	8	-13
O=C1/C(=C/c2ccccc2O)SC(=S)N1Cc1cccnc1	9	72*	8	7	31	9	-102
CCCCC1=CC2=C(c3ccco3)C(=O)C(C)(OC(=O)c3ccc(OC)cc3)C(=O)C2=CN1CCc1ccccn1 (stereo not drawn)	-7	0	7	-4	.	.	.
SMILES	Jurkat NFkB inh	Gli-Sufu block	697 NFkB inh	Beta cell apopt	Gli-Sufu confirm	Gli cytotox	Wnt3a cs
COC(=O)c1ccn(-c2nc(-c3ccco3)cc(C(F)(F)F)n2)n1	4	8	-3	0	.	.	.
CC1(C)Cc2c(cnn2-c2ccccc2)C(NC(=O)c2ccc[n+]([O-])c2)C1 (stereo not drawn)	-5	51	-11	-2	21	8	17
CCCCN(C(C)=O)c1ccc2c(c1)C1CC2CCN1C(=O)OCc1ccccc1 (stereo not drawn)	.	56*	.	.	64*	31*	3
Cc1cc(Cl)c(S(=O)(=O)N2CCN(c3ccccn3)CC2)cc1OCC(N)=O	-5	2	-5	0	.	.	.
Cc1cc(Nc2ccccc2Br)n2nc(C)nc2n1	5	54	-8	-5	12	4	8
Cc1ccc(CNc2nc(-c3cccs3)nc3ccccc23)cc1	-10	50	-8	6	17	10	-37
COc1ccc(-c2nn(-c3ccccc3)cc2/C=N/NC(=O)c2ccc(Br)o2)cc1	-55	52	-35	.	63*	23	-28
N/C(=N\S(=O)(=O)c1cccs1)c1ccccc1	15	-7	16	-7	.	.	.
c1ccc(CC2CCN(c3ncnc4sccc34)CC2)cc1	.	66*	.	.	70*	33*	35*
CC(=O)c1c(C)[nH]c(C(=O)OCCCCN2C(=O)c3ccccc3C2=O)c1C	16	68*	18	104*	66*	32*	16
O=C(OCC(=O)N1c2ccccc2Sc2ccccc21)c1cccnc1	-17	0	4	1	.	.	.
CCOC(=O)c1ccccc1NC(=O)Nc1ccc(OC)c(OC)c1	1	62*	17	0	17	13	3
CC1CCCN(S(=O)(=O)c2ccc(C(=O)Nc3nnc(C4CC4)o3)cc2)C1 (stereo not drawn)	1	-1	-9	10	.	.	.
Cc1ccc(S(=O)(=O)c2nc(S(=O)(=O)c3ccc(C)cc3)c(N3CCN(CCO)CC3)s2)cc1	26	55*	-18	.	23	20	62*
COc1ccc(-c2c[n+]3c(n2-c2ccccc2)CCCCC3)cc1	-1	84*	-14	115*	85*	35*	34*
COc1cc(C(C#N)N2CCOCC2)ccc1O (stereo not drawn)	-2	55*	16	-13	21	9	3
CCN(CC)S(=O)(=O)c1ccc(Oc2ccccc2OC)cc1	-1	2	-4	-1	.	.	.
Cn1cc(CN2CCN(c3ccc(Cl)cn3)CC2)c(-c2ccccc2F)n1	-7	8	8	1	.	.	.
O=[N+]([O-])c1ccc(N2CCN(Cc3ccccc3)CC2)nc1	14	11	-2	.	.	.	.
C=CCN1C(=O)/C(=C\c2ccc(Cl)cc2)N=C1SCC(=O)NCCC	18	56*	-4	-3	17	20	10
O=c1c2ccccc2nc(/C=C/c2ccc([N+](=O)[O-])cc2)n1CCCO	6	15	15	-1	.	.	.
CCn1c(=NC(=O)CCS(=O)(=O)c2ccccc2)sc2cccc(OC)c21	17	70*	-63	87*	71*	28*	17

Bioassay records (PubChem BioAssay)
